From PubChem
The full list was thinned out, with hits kept by preference.
Sm TGR inh: S. mansoni TGR enzyme inhibition; Q962Y6; purified TGR, DTNB reduction, TNB absorbance 405 nm; Potency, µM (highest dose often 114 µM), for inactives: at the top dose activity change, negative = inhibition, usual class: inhibitors; hit rate 3% among 360,000; AID 485364; further: potency means the concentration at half of the fitted maximal effect; on the % scale 0 is the no-effect control and ±100 the full control effect; nearly all actives have a fitted effect of over 60% in size
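Kinetic colorimetric format: TGR-catalysed, NADPH-driven DTNB reduction monitored via TNB absorbance. Enzyme dispensed at 20 nM; compound exposure 15 min at room temperature before reaction start.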
CHX counter: counter-screen for Shiga toxin inhibitors: cycloheximide protein synthesis inhibition; cell reporter, cycloheximide protein synthesis inhibition counterscreen; max response, %; hit rate 12% among 300,000; in the data active means max response mostly above about 13%, no sharp cut-off; inactive means mostly below about 14%; further: read at 38.3 µM for the half of the compounds with a filed dose; 0% is about no effect
Giardia FBPA inh: inhibitors of Giardia lamblia fructose-1,6-bisphosphate aldolase; A8B2U2; Potency, µM (series often up to 59.6 µM), without a hit: at the highest dose activity, negative = inhibition, most hits filed as inhibitors; AID 2451; hit rate 0.71% among 290,000; purified Giardia FBPA; further: potency means the concentration at half of the fitted maximal effect; on the % scale 0 is the no-effect control and ±100 the full control effect; nearly all actives have a fitted effect of over 55% in size
Target sequence (A8B2U2 whole entry, looked up): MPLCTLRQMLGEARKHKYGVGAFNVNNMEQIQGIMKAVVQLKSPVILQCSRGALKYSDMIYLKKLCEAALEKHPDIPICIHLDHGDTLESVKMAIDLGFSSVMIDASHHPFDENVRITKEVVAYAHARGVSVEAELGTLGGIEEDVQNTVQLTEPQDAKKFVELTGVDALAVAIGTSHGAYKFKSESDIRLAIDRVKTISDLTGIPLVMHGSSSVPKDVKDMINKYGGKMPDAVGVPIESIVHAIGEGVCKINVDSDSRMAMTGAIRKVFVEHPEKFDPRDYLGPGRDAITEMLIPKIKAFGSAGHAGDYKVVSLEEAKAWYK
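Giardia FBPA (40 nM reagent) was preincubated 10 min at RT with compound (up to 57.5 uM final), then substrate plus GAPDH/TPI/NAD/arsenate coupling system with diaphorase/resazurin was added; resorufin fluorescence (525/598 nm) was read after 20 min.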
Shiga toxin inh: inhibitors of Shiga toxin in Vero cells. AID 2315. inhibition, % at 38.7 µM. hit rate 9.2% among 290,000. Vero cells, Shiga toxin protein synthesis inhibition reporter; in the data active means inhibition mostly above about 28%, no sharp cut-off; inactive means mostly below about 43%; further: 0% is about no effect
Tb PYK inh: inhibitors of Trypanosoma brucei pyruvate kinase; Q57TT1; Potency, µM (doses to about 76.8 µM), for inactives: at the highest dose activity, negative = inhibition, hits mostly inhibitors; hit rate 0.12% among 410,000; TbPYK enzyme, Kinase-Glo Plus ATP luminescence, 45 min; further: potency means the concentration at half of the fitted maximal effect; on the % scale 0 is the no-effect control and ±100 the full control effect; nearly all actives have a fitted effect of over 50% in size
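Readout: single end-point luminescence (Kinase-Glo Plus, 10 min). Reaction conditions were TbPYK/substrate plus 130 uM ADP, 45 min at RT, pH 7.2 TEA buffer. No-enzyme wells served as controls, and data were normalized before concentration-response fitting.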
LmPK inhibitor: inhibitors of Leishmania mexicana pyruvate kinase; Q27686; purified LmPK, Kinase-Glo ATP luminescence, 1 h; Potency, µM (top dose mostly 57.5 µM), for inactives: top-dose activity change, negative = inhibition, actives largely listed as inhibitors; hit rate 0.37% among 290,000; AID 1721; further: potency means the concentration at half of the fitted maximal effect; on the % scale 0 is the no-effect control and ±100 the full control effect
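Kinase-Glo luminescence read after 1 h RT reaction of 0.1 nM LmPK with 0.5 mM PEP and 0.1 mM ADP. Activity scaled between uninhibited and enzyme-free controls.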
Starred values were filed as active, the others as inactive; ? = inconclusive; . = not tested or not shown; + = active, no number; [ ] = another dose, or the depositor's remark. Unless noted, the call rests on the fitted dose curve; in most records, active means well fitted curve in the direction sought with a large enough effect; inconclusive means small, poorly fitted or top-dose-only effect, or another doubt; inactive means no such curve, though single readings can be large; an effect the other way counts as inactive or inconclusive.

SMILES	Sm TGR inh	CHX counter	Giardia FBPA inh	Shiga toxin inh	Tb PYK inh	LmPK inhibitor
CCN(CC)c1ccc(NC(=O)CCS(=O)(=O)c2cc3c(cc2Cl)NC(=O)CO3)c(C)c1	0%	.	.	.	-7%	.
CC(=O)Nc1cnc(NC(=O)c2cccc(F)c2)cc1C	-3%	50*	-8%	55*	-9%	-18%
c1ccc(-c2ccncn2)cc1	.	.	.	.	1%	.
Cc1cc(N/C(=N\S(=O)(=O)c2ccc(F)cc2F)c2ccccc2)no1	-7%	1	-1%	26	-2%	2%
c1ccc(-c2ccc(OCCCn3cncn3)cc2)cc1	0%	41*	-17%	61*	4%	-10%
Cc1ccc(NNC(=O)c2cc(C(C)(C)C)nn2Cc2ccccc2)cc1	45µM*	9	-15%	22	4%	4%
COCCNC(=O)c1ccc(C(=O)C(=O)c2ccccc2)cc1	-9%	23	6%	10	-8%	1%
Cc1cccc(C(=O)OCC(=O)N2CCN(C(=O)c3ccco3)CC2)c1O	.	.	.	.	6%	.
O=C(c1cc(COc2ccc(F)cc2Cl)on1)N1CCc2ccccc2C1	4%	1	-1%	-6	0%	5%
Cc1cc(C)cc(NC(=O)N2CCC(C(N)=O)(N3CCCCC3)CC2)c1	?	.	.	.	-2%	.
COc1cc(/C=C(\C#N)C(=O)Nc2ccccc2)ccc1OCCN1CCOCC1	-12%	27*	1%	45*	-5%	-1%
CC(C)NC(=O)C1(C)CCN1C(=O)C(c1ccccc1)c1ccccc1 (stereo unspecified)	.	.	.	.	7%	.
COc1ccc(-c2csc(CCn3nc(C)cc3C)n2)cc1	8%	20*	-10%	24	2%	5%
Cc1ccc(NC(=O)c2ccccc2)s1	6%	39*	-13%	100*	-5%	?
O=C(Nc1ccccc1)c1cccc(Cn2cc(C(F)(F)F)ccc2=O)c1	11%	10	-1%	-6	3%	-5%
CC(C)c1ccc(NC(=O)C2(C)Cc3c(-c4cccc(C(N)=O)c4)ccnc3O2)cc1 (stereo unspecified)	.	.	.	.	6%	.
COc1ccc(/C=C2\N=C(C)OC2=O)cc1OC(C)=O	?	-4	-2%	-1	-2%	2%
COc1cc(OC)cc(C(=O)NC2=NCCS2)c1	-18%	25	0%	29	-1%	0%
Nc1cccc2c1C(=O)N(C(=O)/C=C/c1cccc(Br)c1)C2=O	2.5µM*	40*	7%	43*	-1%	7%
CCOc1ccc(-c2cn3c(n2)sc2cc(C(=O)N4CCCC(C)C4)ccc23)cc1 (stereo unspecified)	5%	.	.	.	-9%	.
CC(=O)Nc1ccc(NC(=S)Nc2ccccc2)cc1	-33%	1	-8%	-5	1%	2%
Cc1ccc(S(=O)(=O)Nc2ccc(Nc3nccn4c(-c5cccc(OC(F)(F)F)c5)cnc34)cc2)cc1	.	.	.	.	0%	.
O=C(NCc1cccnc1)C1CCN(S(=O)(=O)c2cc(Cl)ccc2Cl)CC1	-5%	-4	2%	-6	-2%	-2%
CSc1ccc(-c2nc(CN(C)C3CCOC3)c(C)o2)cc1 (stereo unspecified)	-11%	31*	0%	42*	0%	0%
O=C(CSc1ccc(-c2ccccn2)nn1)N1CCc2ccccc21	-22%	19	?	42*	2%	2%
SMILES	Sm TGR inh	CHX counter	Giardia FBPA inh	Shiga toxin inh	Tb PYK inh	LmPK inhibitor
CC1CN(c2nc3ccccc3nc2C(C#N)C(=O)NC2CCCCC2)CC(C)O1 (stereo unspecified)	0%	19*	3%	19	.	-1%
Cc1c(NC(=O)Cc2noc3ccccc23)cccc1[N+](=O)[O-]	1%	9	-1%	15	2%	-1%
CCN(CC)NC(=O)Nc1ccccc1	13%	8	6%	-6	1%	8%
CCOCCn1cnc2sc(C(=O)NCC(=O)OCC)c(C)c2c1=O	-25%	23*	0%	32*	4%	-7%
Cc1ccc(-c2nc(-c3ccccn3)no2)cc1Cl	4%	-1	-18%	5	-27%	14µM*
O=[N+]([O-])c1ccc(S(=O)(=O)N/N=C/c2ccc3c(c2)OCO3)cc1	6%	31*	?	50*	-2%	0%
Cc1ccc(-n2c([O-])nc(-[n+]3ccccc3)c2C=O)cc1	40µM*	9	-6%	16	-2%	6%
COc1ccc(CCNC(=O)C2COc3ccccc3O2)cc1OC (stereo unspecified)	.	.	.	.	1%	.
Cc1cc(C)cc(N(CC(=O)NCc2ccc(F)cc2)C(=O)c2snc(C(N)=O)c2N)c1	12%	1	19%	-2	0%	1%
CCN=C1NN=C(c2ccc(C)cc2)CS1	-1%	38*	.	106*	?	-22%
CC(C)CO/N=C1/C[C@@H](O)[C@@H](O)[C@@H]2[C@@H]3C(=O)N(C[C@@H]4CCCO4)C(=O)[C@H]3CC[C@H]12	.	.	-2%[12.9 µM]	.	.	.
CCOc1ccc(N2C(=O)CC(NC3CCN(C(=O)c4ccc(F)cc4)CC3)C2=O)cc1 (stereo unspecified)	18µM*	-1	-2%	-9	1%	2%
O=C(NC(=S)N1CC1)c1ccccc1	.	.	.	.	3%	.
COc1cccc(CN2CCCN(S(=O)(=O)c3ccc(Br)cc3)CC2)c1	40µM*	-2	0%	-6	-13%	4%
COc1ccc(CCn2c(=O)[nH]c3cc(C(=O)NCCc4ccccc4)ccc3c2=O)cc1OC	-11%	25*	9%	25*	.	0%
O=C(O)CN1C(=O)c2cccc3c(Br)ccc1c23	-33%	1	17%	-7	-1%	-1%
CCCCN(CCCC)c1ncnc2c1cnn2-c1cccc(C)c1	7%	.	.	.	4%	.
c1ccc(C2=NNC(=NCc3ccc4c(c3)OCO4)SC2)cc1	-15%	18*	6%	80*	-9%	-1%
NS(=O)(=O)c1ccc2ccccc2c1	-9%	0	1%	10	-7%	0%
O=C(NC(=S)Nc1ccc(F)cc1)c1ccc2c(c1)OCCO2	11µM*	70*	-6%	101*	-3%	-2%
O=C(NCc1ccccn1)Nc1ccccc1F	5%	21*	4%	49*	3%	0%
C#Cc1ccc(NC(=O)C2(C)CCN2C(=O)C2(c3ccccc3)CCCC2)cc1 (stereo unspecified)	.	.	.	.	0%	.
O=S(=O)(c1ccc2c(c1)OCCO2)N1CCN(S(=O)(=O)c2ccc3c(c2)OCCO3)CC1	0%	-6	.	-4	.	.
CC1=C(C#N)C(=O)NC(=O)/C1=C\c1ccc(-c2cc(C)c(C)cc2[N+](=O)[O-])o1	3.5µM*	3	?	1	-26%	1%
CCOc1ccc(OCCSc2nc3ccccc3o2)cc1	-3%	15*	1%	26	-8%	0%
CC(=O)NCCNc1nc(-c2cccc(NS(C)(=O)=O)c2)nc2ccccc12	.	.	-4%	.	.	.
